Experimental data: PubChem BioAssay (NCI)
Compounds without any hit were thinned out: in the full panel of roughly 79,000, 15% have a hit. Active and inactive are the calls of the source. Cut-off read from the data, not from the text of the source: active = growth inhibition above about 70%; inactive = the rest.

Columns and labels:
[1] = NCI Yeast Anticancer Drug Screen. Data for the wt1 strain (AID 149);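 note: 0% = growth of vehicle-treated wt1 cultures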; settings: S. cerevisiae wt1 strain (SPY 50644) growth inhibition, stronger effect = higher value
Method in brief: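 Compounds are added to wt1 yeast cultures. Growth is then measured. Inhibition is expressed relative to vehicle-treated controls.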

[2] = NCI Yeast Anticancer Drug Screen. Data for the rad50EPP+ strain (AID 151);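 note: 0% = growth of vehicle-treated control cultures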; settings: S. cerevisiae rad50 mutant strain, stronger effect = higher value
Method in brief: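 Exposing the rad50EPP+ strain to each compound, growth was compared with vehicle-only cultures to give inhibition.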

[3] = NCI Yeast Anticancer Drug Screen. Data for the mgt1 strain (AID 153); settings: S. cerevisiae mgt1 mutant growth inhibition, stronger effect = higher value
Method in brief: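 Genetically defined yeast (mgt1) treated with compound; inhibition of growth expressed against vehicle-treated controls.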

[4] = NCI Yeast Anticancer Drug Screen. Data for the rad50 strain (AID 155);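 note: 0% = growth of vehicle-only cultures of the same strain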; settings: S. cerevisiae rad50 strain growth inhibition, stronger effect = higher value
Method in brief: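 Inhibition values express reduced yeast growth in compound-treated cultures relative to vehicle-treated controls.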

[5] = NCI Yeast Anticancer Drug Screen. Data for the mec2-1 strain (AID 157); settings: S. cerevisiae mec2-1 strain, stronger effect = higher value
Method in brief: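 Readout is yeast growth inhibition, normalised to vehicle-treated controls, in the mec2-1 strain exposed to compound.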

[6] = NCI Yeast Anticancer Drug Screen. Data for the rad14 strain (AID 159);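 note: 0% = growth of vehicle-treated control cultures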; settings: S. cerevisiae rad14 strain growth inhibition, stronger effect = higher value
Method in brief: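 A mutant yeast strain defective in DNA damage repair is treated with compound; inhibition of its growth is scored against untreated, vehicle-exposed cultures.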

[7] = NCI Yeast Anticancer Drug Screen. Data for the sgs1 mgt1 strain (AID 161);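 note: 0% = growth of cultures given vehicle only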; settings: S. cerevisiae sgs1 mgt1 strain, stronger effect = higher value
Method in brief: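 Compounds are added to genetically altered yeast, and growth is compared with cultures given vehicle alone to give percent inhibition.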

[8] = NCI Yeast Anticancer Drug Screen. Data for the CLN2oe strain (AID 163);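 note: 0% = growth of vehicle-only control cultures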; settings: S. cerevisiae CLN2oe strain, stronger effect = higher value
Method in brief: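 Values reflect how much compound exposure reduced yeast growth, referenced to vehicle-exposed cells. Assay organism is a strain with a defined genetic change affecting cell-cycle control.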

[9] = NCI Yeast Anticancer Drug Screen. Data for the cln2 rad14 strain (AID 165);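 note: 0% = growth equal to vehicle treated cultures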; settings: S. cerevisiae cln2 rad14 strain, stronger effect = higher value
Method in brief: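 Relative to vehicle controls, growth inhibition of compound-treated cln2 rad14 yeast was recorded.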

[10] = NCI Yeast Anticancer Drug Screen. Data for the bub3 strain (AID 167); settings: S. cerevisiae bub3 mutant strain, stronger effect = higher value
Method in brief: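 Steps: expose the mutant yeast strain to compound; grow alongside vehicle-treated cultures; measure growth; express inhibition against the vehicle cultures.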

[11] = NCI Yeast Anticancer Drug Screen. Data for the wt2 strain (AID 169);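 note: 0% = growth of vehicle-treated yeast cultures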; settings: S. cerevisiae wt2 strain growth inhibition, stronger effect = higher value
Method in brief: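 Values express reduction in yeast growth under compound treatment, referenced to vehicle-treated cells.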

[12] = NCI Yeast Anticancer Drug Screen. Data for the mlh1 strain (AID 171);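 note: 0% = growth of vehicle-treated control cultures of the same strain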; settings: S. cerevisiae mlh1 strain growth inhibition, stronger effect = higher value
Method in brief: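 Steps: expose the defined-mutant yeast strain to compound; expose a parallel culture to vehicle; measure growth; express compound effect as inhibition relative to the vehicle culture.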

[13] = NCI Yeast Anticancer Drug Screen. Data for the sgs1 strain (AID 173);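 note: 0% = growth of vehicle-only control cultures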; settings: S. cerevisiae sgs1 mutant, stronger effect = higher value
Method in brief: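 Treat defined-mutant yeast with compound; measure growth; calculate inhibition relative to vehicle-treated cells.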

[14] = NCI Yeast Anticancer Drug Screen. Data for the mlh1 rad18 strain (AID 175); settings: S. cerevisiae mlh1 rad18 strain growth inhibition, stronger effect = higher value
Method in brief: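 Test agents were incubated with a yeast strain of defined genotype (DNA damage repair defect). Inhibition of growth was derived by comparison with vehicle-exposed cultures.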

[15] = NCI Yeast Anticancer Drug Screen. Data for the rad18 strain (AID 177); settings: S. cerevisiae rad18 mutant growth inhibition, stronger effect = higher value
Method in brief: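 A genetically defined yeast mutant impaired in DNA damage repair was treated with test compounds, then its growth was measured against cultures receiving vehicle alone.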

[16] = at 5.0 µM (retest, dose inferred, filed as 0.5)
[17] = at 50.0 µM (retest, dose inferred, filed as 5.0)

Measured: growth inhibition

CC(C)NC(=O)OCc1c(COC(=O)NC(C)C)c(-c2ccc(Cl)c(Cl)c2)n2c1CCC2
inactive: [1]; at 1.2 µM -38% | [1]; at 3.7 µM -34% | [1]; at 11.0 µM -45% | [1]; at 33.0 µM -32% | [1]; at 100.0 µM 30% | [2]; at 1.2 µM -23% | [2]; at 3.7 µM -18% | [2]; at 11.0 µM -5% | [2]; at 33.0 µM -18% | [2]; at 100.0 µM -4% | [3]; at 1.2 µM -60% | [3]; at 3.7 µM -48% | [3]; at 11.0 µM -59% | [3]; at 33.0 µM -39% | [4]; at 1.2 µM -35% | [4]; at 3.7 µM -29% | [4]; [16] 8% | [4]; at 11.0 µM -24% | [4]; at 33.0 µM 1% | [4]; [17] 44% | [4]; at 50.0 µM 58.6% | [4]; at 100.0 µM 63% | [5]; at 1.2 µM -71% | [5]; at 3.7 µM -61% | [5]; [16] -1% | [5]; at 11.0 µM -56% | [5]; at 33.0 µM -53% | [5]; [17] 8% | [5]; at 50.0 µM 47.6% | [5]; at 100.0 µM 47% | [6]; at 1.2 µM -33% | [6]; at 3.7 µM -26% | [6]; at 11.0 µM -30% | [6]; at 33.0 µM 10% | [7]; [16] 9% | [7]; at 50.0 µM 23% | [8]; at 1.2 µM 4% | [8]; at 3.7 µM 0% | [8]; at 11.0 µM 4% | [8]; at 33.0 µM 11% | [8]; at 100.0 µM 32% | [9]; [16] 23% | [9]; [17] 24% | [9]; at 50.0 µM 3.3% | [10]; at 1.2 µM -65% | [10]; at 3.7 µM -66% | [10]; [16] 18% | [10]; at 11.0 µM -69% | [10]; at 33.0 µM -34% | [10]; at 50.0 µM 17.4% | [10]; at 100.0 µM 63% | [11]; at 1.2 µM -31% | [11]; at 3.7 µM -21% | [11]; at 11.0 µM -31% | [11]; at 33.0 µM -36% | [11]; at 100.0 µM 26% | [12]; at 1.2 µM -44% | [12]; at 3.7 µM -71% | [12]; at 11.0 µM -69% | [12]; at 33.0 µM -40% | [13]; at 1.2 µM -21% | [13]; at 3.7 µM -17% | [13]; at 11.0 µM -1% | [13]; at 33.0 µM 12% | [14]; [16] 13% | [14]; [17] 68% | [14]; at 50.0 µM 69.2% | [15]; at 1.2 µM -17% | [15]; at 3.7 µM 2% | [15]; at 11.0 µM 1% | [15]; at 33.0 µM 34%
active: [3]; at 100.0 µM 76% | [6]; at 100.0 µM 84% | [7]; [17] 72% | [10]; [17] 79% | [12]; at 100.0 µM 76% | [13]; at 100.0 µM 80% | [15]; at 100.0 µM 84%

Cc1cc(O)cc(O)c1N=Nc1ccc([N+](=O)[O-])cc1
active: [4]; [17] 98% | [4]; at 50.0 µM 70.3% | [5]; [17] 95% | [9]; [17] 72% | [9]; at 50.0 µM 72.7%
inactive: [1]; at 1.2 µM 12% | [1]; at 3.7 µM 17% | [1]; at 11.0 µM 21% | [1]; at 33.0 µM 51% | [1]; at 100.0 µM 62% | [2]; at 1.2 µM 18% | [2]; at 3.7 µM 12% | [2]; at 11.0 µM 15% | [2]; at 33.0 µM 22% | [2]; at 100.0 µM 21% | [3]; at 1.2 µM 11% | [3]; at 3.7 µM 15% | [3]; at 11.0 µM 23% | [3]; at 33.0 µM 59% | [3]; at 100.0 µM 64% | [4]; at 1.2 µM -6% | [4]; at 3.7 µM 2% | [4]; [16] 47% | [4]; at 11.0 µM -1% | [4]; at 33.0 µM 18% | [4]; at 100.0 µM 31% | [5]; at 1.2 µM 7% | [5]; at 3.7 µM 8% | [5]; [16] 54% | [5]; at 11.0 µM 8% | [5]; at 33.0 µM 46% | [5]; at 50.0 µM 36.1% | [5]; at 100.0 µM 63% | [7]; [16] 3% | [7]; [17] 25% | [7]; at 50.0 µM 46.6% | [9]; [16] 24% | [10]; at 1.2 µM 4% | [10]; at 3.7 µM 26% | [10]; [16] 16% | [10]; at 11.0 µM 43% | [10]; at 33.0 µM 56% | [10]; [17] 49% | [10]; at 50.0 µM 43.1% | [10]; at 100.0 µM 62% | [11]; at 1.2 µM 5% | [11]; at 3.7 µM 11% | [11]; at 11.0 µM -4% | [11]; at 33.0 µM 26% | [11]; at 100.0 µM 45% | [12]; at 1.2 µM -10% | [12]; at 3.7 µM -2% | [12]; at 11.0 µM -3% | [12]; at 33.0 µM 23% | [12]; at 100.0 µM 33% | [13]; at 1.2 µM -3% | [13]; at 3.7 µM -2% | [13]; at 11.0 µM 4% | [13]; at 33.0 µM 32% | [13]; at 100.0 µM 47%
